Screening data from PubChem.
CHX counter – counter-screen hit for Shiga toxin inhibitors, cycloheximide; cell reporter, cycloheximide protein synthesis inhibition counterscreen; max response, %; hit rate 12% among 300,000; in the data active = max response mostly above about 13%, no sharp cut-off; inactive = mostly below about 14%; also: read at 38.3 µM for the half of the compounds with a filed dose
Pf growth 96h – inhibits malaria parasite growth, 96 h; AID 504834; Potency, µM (series often up to 28.7 µM), hits mostly inhibitors; hit rate 6.9% among 320,000; P. falciparum luciferase reporter growth, 96 h; active = well fitted inhibition curve with a large enough effect; inconclusive = small, poorly fitted or top-dose-only effect, or another doubt; inactive = no such curve, though single readings can be large or run the other way
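Parasite growth measured via integrated firefly luciferase reporter in P. falciparum. Infected erythrocytes at 2% hematocrit, 0.05% parasitemia final were treated 96 hours at 37 C under 5% CO2, and luminescence was read.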
SARS PLpro yeast – inhibitors of SARS-CoV papain-like protease in yeast | S. cerevisiae expressing SARS-CoV PLpro, growth rescue | Potency, µM (series often up to 32.9 µM), most hits filed as activators | hit rate 0.19% among 330,000 | AID 485353; also: nearly all actives have a fitted effect of over 55% in size
Shiga inhibitor – blocks Shiga toxin action in Vero cells; Vero cells, Shiga toxin protein synthesis inhibition reporter; inhibition, % at 38.7 µM; hit rate 9.2% among 290,000; AID 2315; in the data active = inhibition mostly above about 28%, no sharp cut-off; inactive = mostly below about 43%
Pf growth 48h – inhibits P. falciparum growth in the first generation, 48 h. P. falciparum luciferase growth in erythrocytes, 48 h. hit rate 5.9% among 310,000. Potency, µM (doses to about 28.7 µM), most hits filed as inhibitors. AID 504832; active = well fitted inhibition curve with a large enough effect; inconclusive = small, poorly fitted or top-dose-only effect, or another doubt; inactive = no such curve, though single readings can be large or run the other way
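Erythrocytes infected with P. falciparum carrying an integrated firefly luciferase reporter (2% hematocrit, 0.1% parasitemia final) were exposed to compounds in RPMI 1640 with 0.5% Albumax at 37 C, 5% CO2. Growth inhibition was scored as reduced luminescence.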
NS1 inh – inhibitors of influenza NS1 protein function; Potency, µM (series often up to 46.1 µM); hit rate 0.4% among 270,000; AID 2326; also: actives are rising curves; nearly all actives have a fitted effect of over 50% in size
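OD600 was taken as the measure of yeast growth restored by compound in an NS1-expressing S. cerevisiae strain. Cells had been washed out of glucose medium and diluted 1:100 into galactose -URA medium, pH 6.0.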
Large screens that a line does not name were inactive. Rows were chosen to be rich in hits. Some 21% of all compounds tested hit in one or more screens of this group. Unless noted, calls follow the shape of the full dose curve.

CCOc1cccc(/C(O)=C2/C(=O)C(=O)N(Cc3cccnc3)C2c2ccco2)c1 (configuration not stated)	CHX counter 22, Pf growth 96h inconclusive
Cc1ccc(NC(=S)N2CCN(S(=O)(=O)c3c(F)cccc3F)CC2)cc1C	none
CCCCN(CCCC)C(=O)c1cc(Cl)ccc1[N+](=O)[O-]	none
CCS(=O)(=O)N1CCC(C(=O)NCc2ccc(OC)cc2)CC1	Pf growth 96h 5.9µM (no result: NS1 inh)
CC(C)C1(C)C(=O)N=C2c3ccccc3C(=O)N21 (configuration not stated)	Pf growth 96h 12µM
C=CCN=c1scc(-c2ccc3c(c2)NC(=O)CO3)n1/N=C(\C)c1ccccn1	Pf growth 96h inconclusive, Pf growth 48h inconclusive (no result: NS1 inh)
C=CCNC(=S)NNc1nc2sc3c(c2c(=O)[nH]1)CC(C)(C)OC3	none
COc1ccc(OC)c(-c2cc(C(=O)NCc3ccco3)no2)c1	none
Cc1nc2ccccc2c(=O)n1NC(=O)/C=C/c1ccc(Br)cc1	Pf growth 96h inconclusive
Cc1nnc2sc(SCc3ccc(Cl)cc3)nn2c1=O	Pf growth 96h 1µM, Pf growth 48h inconclusive
CN(C)S(=O)(=O)n1cnc(C(CCO)c2ncn(S(=O)(=O)N(C)C)c2CCCO)c1 (configuration not stated)	none (no result: CHX counter, Shiga inhibitor, NS1 inh)
COC(=O)C1=C(C)Nc2ncnn2C1c1ccc(C)o1 (configuration not stated)	Pf growth 96h 10.4µM
COc1cc2ccccc2cc1C(=O)NC(=S)Nc1nnn(C)n1	Pf growth 96h inconclusive
O=C(CN(C(=O)c1ccccc1Cl)C1CCCCC1)Nc1ccc(Cl)c([N+](=O)[O-])c1	Pf growth 48h 13µM
O=C(O/N=C(\c1ccccc1)c1ccccn1)c1ccc(Cl)c(Cl)c1	Pf growth 96h inconclusive
COc1cccc(NC(=O)Nc2cccnc2)c1	CHX counter 13.8
CC(=O)c1sc(-c2ccc(F)cc2)cc1NS(=O)(=O)c1ccccc1	none
Nc1nnc(CC(=O)N/N=C/c2ccccc2OCc2ccccc2F)s1	none
CCC(C)[C@H](NC(=O)N1CCn2c1nc1ccccc12)C(=O)NCc1ccccc1 (some centres not stated)	Pf growth 48h inconclusive
CC(=O)Nc1ccc(C(=O)Nc2ccc3c(c2)OCCO3)cc1	CHX counter 27, Pf growth 96h inconclusive, Shiga inhibitor 42 (no result: Pf growth 48h)
COc1ccc(-c2cn3c(C)c(C(=O)NCCN4CCOCC4)sc3n2)cc1	Pf growth 96h inconclusive, Pf growth 48h inconclusive
Nc1ccc(OCCc2ccccc2)cc1	CHX counter 30.8, Pf growth 96h inconclusive, Shiga inhibitor 29.0, Pf growth 48h inconclusive
COc1ccc(NC(=O)NCc2ccc3c(c2)OCO3)cc1OC	Pf growth 96h inconclusive
Cc1ccc[n+](C(C)C(=O)Nc2ccc(C)c([N+](=O)[O-])c2)c1 (configuration not stated)	Pf growth 96h 11.7µM, Pf growth 48h inconclusive
Cc1ccc(S[C@@H](CCN2CC[C@H](C(C)(C)C)CCC2=O)c2ccccc2)cc1	Pf growth 96h inconclusive, Pf growth 48h inconclusive
COc1cnc(-c2ccccn2)nc1Oc1ccc(Cl)c2ccccc12	Pf growth 96h 6.57µM, Pf growth 48h 2.08µM
CCc1noc(C)c1C(=O)N(CCC(C)C)c1c(N)n(Cc2ccccc2)c(=O)[nH]c1=O	Pf growth 48h inconclusive (no result: CHX counter, Shiga inhibitor, NS1 inh)
CC(=O)N(Cc1ccccc1)c1nc(-c2ccccc2)cs1	none
Cc1nn(C)cc1C1C(C#N)=C(N)N(c2ccc(F)c([N+](=O)[O-])c2)C2=C1C(=O)CCC2 (configuration not stated)	Pf growth 96h 9.3µM, Pf growth 48h inconclusive
COc1ccccc1CN1CCC(CNS(=O)(=O)c2cc(-c3cc(C)no3)ccc2C)CC1	Pf growth 48h 4.7µM
O=C(COc1ccc2c3c(c(=O)oc2c1)CCC3)N1CCCCC1	CHX counter 25.0, Shiga inhibitor 86.1
O=C(NCC1CCCO1)/C(=C\c1cccc([N+](=O)[O-])c1)NC(=O)c1ccccc1 (configuration not stated)	none (no result: NS1 inh)
Cc1nonc1CN(C)C(=O)CC1C(=O)NCCN1Cc1ccccc1C(F)(F)F (configuration not stated)	none
O=C(CN(Cc1ccc(F)cc1)C(=O)c1csnn1)NC1CCCC1	none
COC(=O)c1ccc(N2CCOCC2)c(F)c1	none (no result: Pf growth 48h)
CCCCNC(=O)C1CCN(S(=O)(=O)N2CCOCC2)CC1	none (no result: NS1 inh)
Cc1cc(NC(=O)c2ccccc2[N+](=O)[O-])ccc1Br	CHX counter 50, Pf growth 96h inconclusive, Shiga inhibitor 134 (no result: NS1 inh)
Cc1cccc(NC(=O)c2cc3c(=O)n4ccccc4nc3s2)c1	none
COc1ccc(CC(=O)Nc2ccc(OC)nc2)cc1	none (no result: NS1 inh)
CCOCc1nnc(NC(=O)C2CC(=O)N(C3CCCC3)C2)s1 (configuration not stated)	Pf growth 96h inconclusive
Cc1c(O)ccc(-c2[nH]ncc2-c2nc3ccccc3s2)c1O	SARS PLpro yeast inconclusive (no result: Pf growth 96h)
CC(C)(C)NC(=O)CN(C(=O)CS(=O)CC(=O)Nc1ccc(F)cc1)c1ccc2c(c1)OCCO2 (configuration not stated)	none (no result: NS1 inh)
FC(F)(Cl)c1nnc2ccc(Sc3ccccn3)nn12	Pf growth 48h inconclusive (no result: NS1 inh)
Cc1nc(N)nc(Nc2ccc(Cl)cc2)c1Br	CHX counter 34.4, Pf growth 96h inconclusive, Shiga inhibitor 43.3
O=C(CCC(=O)N1CCOc2ccc(Cl)cc21)NCCCN1CCN(Cc2ccccc2)CC1	Pf growth 48h inconclusive
Cc1ccc(-n2ncc3c(=O)n(CC(=O)NC4CCCCC4)cnc32)cc1	Pf growth 96h 4.65µM
COc1cc(-n2c(=O)c3ccccc3n(CC(=O)OCc3ccccc3)c2=O)cc(OC)c1OC	Pf growth 96h 9.3µM (no result: NS1 inh)
Cc1ccc(CNC(=S)Nc2ccc(NS(=O)(=O)c3ccc(C)cc3)cc2)cc1	Pf growth 96h 10µM
Cc1cccc(CN2C(=O)N/C(=C/c3cc(C)n(-c4cc(C)ccn4)c3C)C2=O)c1	Pf growth 48h 11.7µM (no result: Pf growth 96h)
CCOC(=O)c1sc(N)c(C#N)c1CSc1nnc(C2CCCCC2)n1N	Pf growth 96h 10µM (no result: Pf growth 48h)
O=C(O)c1cccc(Cn2c(Cl)c(/C=N/NC(=O)c3cccc(O)c3)sc2=O)c1	CHX counter 24, Pf growth 96h inconclusive, Shiga inhibitor 75
Oc1ccc(/C=N/Nc2ccnc3cc(Cl)ccc23)c(O)c1O	Pf growth 96h inconclusive, Pf growth 48h inconclusive
O=C(Nc1ccc(Oc2ccccc2)nc1)C1CCCCN1Cc1cccc(O)c1 (configuration not stated)	Pf growth 96h 5.9µM, Pf growth 48h inconclusive
O=C(N/N=C/c1ccc(O)cc1O)/C(=C/c1ccccc1)CCO	CHX counter 19, SARS PLpro yeast inconclusive
CN1CCN(CCCNC(=O)C2CCN(c3nnc(-n4cccc4)s3)CC2)CC1	none
N=c1n(Cc2ccccc2)c2ccccc2n1CC(O)c1ccccc1 (configuration not stated)	Pf growth 96h 2.3µM, Pf growth 48h 2.1µM, NS1 inh inconclusive
O=[N+]([O-])c1ccc2nc(-c3ccc(Cl)cc3)n(OCc3ccccc3)c2c1	CHX counter 35, Shiga inhibitor 96
O=C(NNc1ccccc1)C(=O)N1CCCCC1	none
O=C(O)c1cccc(Nc2c([N+](=O)[O-])c(=O)oc3ccccc23)c1	CHX counter 73, Shiga inhibitor 125
